ChEMBL document CHEMBL4513216, “Probing the Open Global Health Chemical Diversity Library for Multistage-Active Starting Points for Next-Generation Antimalarials” (ACS Infect Dis, 2020)
In all, about 69,000 compounds went through this assay and about 8,600 (12%) showed an effect of 50% or more. What follows is part of a selection rich in strong results, with near analogues and random picks from the rest.

tested on: Plasmodium berghei; assay: Screen against P. berghei liver stage (PbLuc), transformed with Luciferase, at 10uM; format: functional, HepG2; details: tested at 10 uM

| SMILES | INHIBITION |
| --- | --- |
| CC(C)c1noc(CCC(=O)NCC2CC2)n1 | 38.5% |
| CCN(CC)C1CCN(C(=O)NCc2c(C)noc2C)CC1 | 50.1% |
| Cn1nc2c(cc1=O)CN(c1ncnc3sccc13)CC2 | 42.3% |
| Cc1ccc(N2CC[C@@H]3O[C@@H](c4ccncn4)C[C@H]3C2)nn1 | 37.8% |
| CNC(=O)CCS(=O)(=O)Cc1cc(Cl)c2c(c1)OCCCO2 | -11.4% |
| O=C1c2ncccc2C(CCO)N1Cc1ccccc1 (stereo not drawn) | 2.55% |
| CCc1ccc(C2c3nc[nH]c3CCN2Cc2nccn2CC)nc1 (stereo not drawn) | 29.3% |
| Cc1ccsc1C(O)CNS(=O)(=O)Cc1ccc(F)cc1 (stereo not drawn) | 9.96% |
| CC(=O)NCC1CCN(c2cc(C(C)C)nc3ccnn23)CC1 | 59.4% |
| O=C(NCc1cc[nH]n1)NC1CCCN(c2ncccn2)C1 (stereo not drawn) | -0.79% |
| CC(C(=O)NCc1ccnc(N2CCN(C)CC2)c1)S(C)(=O)=O (stereo not drawn) | 23.333% |
| O=C(c1c[nH]cn1)N1CCC(F)(F)C2(CCN(c3ncccn3)C2)C1 (stereo not drawn) | 2.41% |
| CCC1=N[C@@]2(CC[C@@H]3CN(C(=O)Nc4ccccc4)C[C@@H]32)C(=O)N1C | 26.3% |
| Cc1ccc(-n2cc(C(=O)NCC(C)Cn3cccn3)nn2)cc1 (stereo not drawn) | 27.6% |
| Cc1cccc(CN2CCC3(CCN(c4ncccn4)CC3)C2=O)c1 | 42% |
| COc1ccc(CN2CC[C@@H](O)[C@@H]2Cc2cnn(C)c2)cc1 | 33.4% |
| CC[C@H](Nc1nc(C(C)C)nc2c1cnn2C)c1ccccc1 | 53.6% |
| CC(C)NC(=O)[C@H]1C[C@@H]2[C@@H](C1)OCCN2Cc1ccco1 | 7.24% |
| CC(C)CS(=O)(=O)CC(=O)NC1CCCCNC1=O (stereo not drawn) | -79.1% |
| C[C@H]1CN(C)C[C@@]12COCCN(C(=O)Cc1ccccc1)C2 | -21.7% |
| CCCC(=O)N(CCCN1CCOCC1)c1nc2c(C)ccc(Cl)c2s1 | 42.7% |
| CCCc1nc(N2CCCN(c3ccncc3)CC2)c2cnn(C)c2n1 | 39.1% |

| SMILES | INHIBITION |
| --- | --- |
| CCC(C)C(=O)NCCCn1nc(C)cc1C (stereo not drawn) | -2.48% |
| Cc1nn(C)c2c(N3CCN(C)CC3)nc(C3CC3)nc12 | 21.5% |
| COc1cccc(CN2CCN(Cc3ccc4nonc4c3)CC2=O)c1 | 24.9% |
| COCCc1noc(CN2CCCC(Cn3nc(C)nc3C)C2)n1 (stereo not drawn) | 40.9% |
| COCc1ccccc1CNCc1c(C(C)C)nn(C)c1N(C)C | 20.85% |
| Cn1cc(C(=O)N2CCOc3ccccc32)ccc1=O | 51.8% |
| CCc1cnc(NCCS(=O)(=O)N(C)C)nc1 | 61.3% |
| CCNC(=O)NC(=O)CN1CCC(c2cccc(F)c2)C1 (stereo not drawn) | 15.8% |
| Cc1cc(C)n(CC2CN(Cc3noc(C)n3)CCO2)n1 (stereo not drawn) | 5.7% |
| CCCn1nc2c(cc1=O)CN(CC(=O)Nc1ccncc1)CC2 | 40.3% |
| Cc1cc(S(=O)(=O)N2CCCc3cc(F)c(F)cc32)sc1C(=O)O | 33.7% |
| Cn1ccnc1CN1CCCN(Cc2noc(C3CC3)n2)CC1 | 11.2% |
| COc1ncccc1CNC(=O)N1CCC(CNC(C)=O)CC1 | 0.266% |
| CCNc1cc2c(nn1)CCN(C(=O)C(C)c1c(C)noc1C)C2 (stereo not drawn) | 31.9% |
| CCN(CC(=O)NC(C)(C)C)Cc1cccc2c1OCCO2 | 23.3% |
| CCc1ccc(S(=O)(=O)N2CCN(CCn3ccnc3)CC2)cc1 | 51.2% |
| COCC(=O)N1CCC2(CC1)CN(c1ccsc1)C(=O)CO2 | 64.9% |
| Cc1n[nH]c(=O)c(C(=O)N2CCN(CCc3cccs3)CC2)c1C | -36.1% |
| COCC(=O)NCc1cc(=O)n2c(n1)CN(C)CCC2 | 59.3% |
| Cc1ccc2oc(C(=O)N3CCCC(n4cccn4)C3)cc2n1 (stereo not drawn) | -32.55% |
| CC(C)Nc1n[nH]c2nc(C3CCN(C(=O)c4ccccn4)C3)ccc12 (stereo not drawn) | -7.66% |
| CC(C)CCN1CCN(C(=O)c2cnccn2)CC1 | 25% |

| SMILES | INHIBITION |
| --- | --- |
| CCOc1cc(C(=O)N2CCCC(n3nc(C)nc3C)C2)ccn1 (stereo not drawn) | -11.9% |
| Cc1cc(=O)[nH]cc1C(=O)N1Cc2ccccc2N(C)CC1C (stereo not drawn) | 52.6% |
| CCOc1cc(NC(=O)N2CCC(c3nnc[nH]3)CC2)ccc1C | 56.6% |
| CN1CCN(c2ccc(CO)cc2F)CC1 | 68.4% |
| Cc1cc(NCC2(O)CCOCC2)nc2ccccc12 | 71.7% |
| CCNC(=O)O[C@H]1COCCN(c2nc3ccccc3s2)C1 | -3.58% |
| COc1ncc(-c2ccc(C(N)=O)cc2)c(OC)n1 | 9.41% |
| COCCN(Cc1ccc(F)cc1Cl)C(=O)c1ccc(=O)[nH]n1 | 16.6% |
| Cc1cc(C)c(C(=O)N2CCOCC2c2c(C)nn(C)c2C)o1 (stereo not drawn) | -79.1% |
| Cc1cc(C)n(CC2CCCCN2CC(=O)Nc2nncs2)n1 (stereo not drawn) | 11.1% |
| CCc1cc(N2CCC(NC3CN4CCC3CC4)CC2)nc(N(C)C)n1 (stereo not drawn) | 62.4% |
| Cc1cccc(C)c1NC(=O)CNC(C)Cc1ccsc1 (stereo not drawn) | 34.6% |
| CN(Cc1n[nH]c2c1CCC2)C(=O)c1cccc(CCC(C)(C)O)c1 | 68.5% |
| CCn1c(C)nnc1CN(C)C1CCN(CCS(=O)(=O)CC)C1 (stereo not drawn) | -49.5% |
| O=c1[nH]c2cn(-c3cccc(F)c3)c(=O)n2n1Cc1ccccc1Cl | 20.6% |
| CN(C)Cc1cc(C2CCCN(S(=O)(=O)c3cccc(Cl)c3)C2)nn1C (stereo not drawn) | -14.2% |
| CCn1cnnc1C1CCN(C(=O)COc2ccc(Cl)cc2)CC1 | -37.7% |
| Cc1nc(-c2ccc(C(=O)O)cc2)cc(C2CCN(C(C)C)CC2)n1 | 26.3% |
| CS(=O)(=O)N1CCc2ncc(CNC(=O)C3CCC3)n2CC1 | -18.2% |
| COc1ccc(-n2cc3nc(N)[nH]cc-3c2=O)cc1Cl | 43.3% |
| Cc1cc(-n2c(C)cn(CN(C)Cc3ccccc3)c2=O)no1 | -5.64% |
| C[C@H]1CN2C[C@H](O)CC2CN1Cc1ccc2nccnc2c1 (stereo partly drawn) | 17.4% |

| SMILES | INHIBITION |
| --- | --- |
| CCc1cccc(-n2nnc(C(=O)O)c2-c2ccncc2)c1 | 45.8% |
| O=C(NCc1nnc2n1CCC2)c1cn(-c2ccccc2Br)nn1 | 50.4% |
| Cn1nc(C2CN(C(=O)c3cccnc3)C2)c2nccnc21 | 32.8% |
| O=C(NCCc1cccs1)NCC(O)c1cccc(F)c1 (stereo not drawn) | -54.4% |
| Cc1cc(CN(C)C(C(=O)O)c2cccc(C(F)(F)F)c2)on1 (stereo not drawn) | -21.2% |
| Cc1ccc(C2CSCCN2C(=O)NCc2cccnc2)cc1 (stereo not drawn) | 4.66% |
| NC(=O)c1cnc(NC2CC2)nc1CCNC(=O)CC1CCCC1 | 31.3% |
| Cc1ccc(C(=O)NCCCNS(C)(=O)=O)cc1C | -43.2% |
| COCCOc1cccc(C(=O)N2CCCCC2c2nccs2)c1 (stereo not drawn) | -31.5% |
| COc1ccc(CN2CCO[C@H]3CN(C4CCCC4)CC[C@H]3C2=O)cc1 | 27.7% |
| CN(Cc1cccnc1)C[C@@H]1OC[C@H]2CN(C(=O)C3CC3)CC[C@H]21 | 76.2% |
| Cc1nc(C(C)C)sc1C(=O)NCCSc1ccccn1 | -71.3% |
| CCOC(=O)C1CCCN(Cc2cc(C#N)n(C)c2C)C1 (stereo not drawn) | 24.7% |
| COc1cccc(N2CCN(C(=O)c3noc4c3CCCC4)CC2)c1 | 12.6% |
| CC(NCC1CCN(CCO)CC1)c1cccc(Cl)c1 (stereo not drawn) | 40.4% |
| CC(C)c1nn(C)c(N(C)C)c1CNC1CCN(C2CC2)CC1 | 12.8% |
| Cc1ccc(F)c2c1CCCN2CC(=O)NC1CCS(=O)(=O)C1 (stereo not drawn) | 45% |
| CCn1nc(C)c2nc(C(C)C)nc(NCCCn3cccn3)c21 | 50.7% |
| O=C(c1cccnc1)N(Cc1ccncc1)C1CC1 | 14.8% |
| COCCN(CCN(C)C)C(=O)NC1CCc2ccccc2C1 (stereo not drawn) | -65.3% |
| CCN(CCCNCc1c(C)nn(C)c1N(C)C)S(C)(=O)=O | 0.58% |
| Cc1ccc(NC(=O)NCC(c2cnn(C)c2)N(C)C)c(C)c1 (stereo not drawn) | 57.7% |

| SMILES | INHIBITION |
| --- | --- |
| Cc1ncsc1CNC(=O)NCC1(c2ccc3c(c2)OCO3)CC1 | 70.2% |
| CCCN1Cc2cc(Br)ccc2OCC1=O | 68% |
| Cc1ccc2c(c1)C(NC1CC1)CC21CCNCC1 (stereo not drawn) | 42.1% |
| COc1ccnc(N2CCC3(CCCN(C(C)C)C3=O)C2)n1 (stereo not drawn) | 48.8% |
| CN1CCN(c2nc(O)c3c(-c4ccccn4)ccnc3n2)CC1 | -33.2% |
| Cn1nc(C(=O)NCc2ccc(Cl)cc2)c2c1CCS(=O)(=O)C2 | 53.2% |
| CC(C)C(Sc1cccs1)C(=O)NCc1cccnc1 (stereo not drawn) | 18.4% |
| COCCn1c2c(ccc1=O)CCN(C(=O)Cc1ccsc1)CC2 | 27.5% |
| Cc1cnc(N)c(C(=O)C2CCN(C(=O)c3cnc(C)cn3)CC2)c1 | -20.2% |
| CN1CCCN(C[C@@H]2CN(c3nc(C(N)=O)cs3)C[C@@H]2CO)CC1 | 20.3% |
| COc1ccc(-c2nc3c([nH]2)CCNC3C(=O)O)c2ccc(C)nc12 (stereo not drawn) | 36.6% |
| CCN(CC)CCn1ccnc1-c1cccc(O)c1 | -18.8% |
| C[C@@H]1CN(S(=O)(=O)c2ccc(F)cc2Cl)C[C@]1(C)O | 5.94% |
| CN(Cc1ccccc1)c1cnn(CC2CCCCO2)c(=O)c1 (stereo not drawn) | 28.2% |
| O=C(C[S+]([O-])Cc1c(Cl)cccc1Cl)N1CCc2sccc2C1 (stereo not drawn) | 50.5% |
| O=C(Nc1nc2c(s1)CN(S(=O)(=O)C1CC1)CC2)C1CC1 | 37.9% |
| O=C(Cc1ccc(F)c(Br)c1)NC1CCN(CC(F)F)CC1 | -60.4% |
| COCC1CCN(C(C(=O)O)c2c(F)cccc2OC(C)C)CC1 (stereo not drawn) | 35.1% |
| O=C(Nc1ccc(CCN2CCSCC2)cc1)NC1CC1 | 1.79% |
| COCCn1cc(C(=O)NC2CCS(=O)(=O)C2)c2ccccc2c1=O (stereo not drawn) | 42.8% |
